Bioassay records deposited in PubChem by The Scripps Research Institute Molecular Screening Center.
Only some compounds are listed: those with a hit (about 3.4% of all), similar ones and a draw of the others.
FBW7 activator – human FBW7 E3 ligase activation, primary screen; AlphaScreen FBW7–phospho-cyclin E peptide binding, activator screen; normalized activity (activation), % at 26.1 µM; 650,000 compounds, 0.13% hits; in the data active = normalized activity above about 1.9%;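 also: purified mutant Fbw7 with reduced substrate affinity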
MITF inh – blocks human microphthalmia-associated transcription factor. O75030. AlphaScreen MITF homodimerization, bead proximity signal. inhibition, % at 2.6 µM. 650,000 compounds, 0.91% hits; in the data active = inhibition above about 50%;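 also: 0% = vehicle wells with protein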
GPR151 ag – human GPR151 activation | Q8TDV0 | PathHunter beta-arrestin GPR151 cells, luminescence | 650,000 compounds, 1% hits | activation, % at 11.2 µM; in the data active = activation above about 4.9%;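 also: 0% = median of compound wells and 100% = cells with positive control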
Target sequence (Q8TDV0 whole entry, looked up): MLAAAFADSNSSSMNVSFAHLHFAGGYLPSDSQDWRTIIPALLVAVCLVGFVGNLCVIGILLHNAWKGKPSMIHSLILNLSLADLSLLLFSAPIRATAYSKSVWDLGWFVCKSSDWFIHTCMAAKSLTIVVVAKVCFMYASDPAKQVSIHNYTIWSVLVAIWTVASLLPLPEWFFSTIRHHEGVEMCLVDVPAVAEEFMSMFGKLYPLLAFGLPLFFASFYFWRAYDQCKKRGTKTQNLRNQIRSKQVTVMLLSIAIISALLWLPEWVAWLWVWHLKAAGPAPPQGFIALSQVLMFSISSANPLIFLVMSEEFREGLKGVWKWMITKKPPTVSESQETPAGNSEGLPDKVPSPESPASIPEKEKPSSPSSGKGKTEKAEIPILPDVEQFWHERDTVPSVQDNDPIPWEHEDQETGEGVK
TEAD-YAP block – TEAD-YAP interaction inhibition | 640,000 compounds, 1.4% hits | inhibition, % at 9.12 µM | HEK-TIYL cells, TEAD-Gal4/YAP UAS-luciferase luminescence | AID 1259422; in the data active = inhibition above about 32%;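 also: 0% = median of test compound wells and 100% = reference inhibitor wells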
* hit, by the source's call.

SMILES	FBW7 activator	MITF inh	GPR151 ag	TEAD-YAP block
NC(=O)c1ccc(-c2nc(N)c3ncn(-c4ccsc4)c3n2)cc1	0.0	19.2	2.8	58.4*
c1ccc(CN2CCC(N3CCN(C4CCCCCC4)CC3)CC2)cc1	0.0	21.2	0.0	-1.6
Cc1cccc(-n2ncc3c(Nc4cc(C)ccc4C)ncnc32)c1	0.1	-5.2	-1.6	44.7*
CCN(CC)CCNc1cc(C)nc2c1C(=O)C(=O)C=C2N1CCCCC1	-0.2	8.7	-0.3	94.3*
O=C(CSc1ccc2nnc(-c3ccncc3)n2n1)NCCc1ccccc1	2.0*	4.9	-0.2	-2.1
COC(=O)c1cccc(-n2c(C)cc(/C=C(\C#N)C(=O)Nc3ccc(OC)cc3)c2C)c1	-0.2	-8.3	-1.1	52.6*
COc1ccc(-c2nc(NCCc3ccc(O)cc3)c3ncn(C(C)C)c3n2)cn1	0.0	4.7	-1.1	64.5*
CC(Cn1cncn1)NCc1c(C(=O)N2CCc3ccccc3C2)nc2ccc(Cl)cn12 (configuration not stated)	-0.1	5.2	-1.5	1.2
Cc1ccc(C)c(OCC(=O)N/N=C/C=N/NC(=O)COc2cc(C)ccc2C)c1	0.0	9.1	-1.3	5.3
Cc1nc(C)n(-c2ccc(Nc3ncc(F)c(-c4cc(F)cc(N5CCN(C)CC5)c4)n3)cc2)n1	-0.2	-2.6	-1.5	63.6*
CON(C)C(=O)CCC(=O)N1CCc2cc(F)ccc21	-0.1	1.2	-2.0	-11.2
CCN1C(=O)/C(=C/c2ccc(OC)c(O)c2)N(C)C1=S	0.0	18.2	1.1	-3.1
O=C1CCCC2=C1C(c1ccccc1)Nc1ccc(C(=O)c3ccccc3)cc1N2 (configuration not stated)	0.0	2.2	-0.1	35.5*
Cn1c(=NC(=O)c2ccc(S(=O)(=O)N3CCCCC3)cc2)sc2c3ccccc3ccc21	0.1	3.7	1.6	4.4
O=c1c2cn[nH]c2nc(SCc2cccc([N+](=O)[O-])c2)n1-c1ccc(Cl)cc1	0.6	9.3	-1.1	-3.8
CC1C(=O)NN=C1C(=O)N/N=C/c1cccs1 (configuration not stated)	0.0	5.1	-2.9	31.9*
CC1=C(C(=O)OC(C)C)C(c2cn(-c3ccccc3)nc2-c2cccc([N+](=O)[O-])c2)C(C(=O)OC(C)C)=C(C)N1	0.0	1.6	0.0	15.1
CC(=O)Nc1ncc(Cc2ccccc2F)s1	-0.2	10.1	0.2	-0.4
CC(C)(C)c1ccc(C2CC(=O)C=C(O)C2)cc1 (configuration not stated)	0.9	17.8	0.9	53.6*
Clc1ccc(C2=CC(c3ccc(Br)cc3)n3nnnc3N2)cc1 (configuration not stated)	0.0	1.4	0.9	6.4
O=C(c1nn2c(C(F)(F)F)cc(-c3cccs3)nc2c1Cl)N1CCCCCC1	0.8	5.1	1.0	7.8
c1cc(-c2ccc3cnc(Nc4ccc(-n5cnc(N6CCOCC6)n5)cc4)nc3c2)co1	0.0	36.5	2.2	-0.7
CC12CN(CO)CC(C)(CN(Cc3ccccc3)C1)C2=O	2.6*	6.8	1.1	7.6
Cc1ccc(S(=O)(=O)C2(C(=O)NCCc3ccccc3)CC2)cc1	0.7	8.9	-0.9	6.2
Cc1ccc2occ(/C=C/C(=O)c3ccc(O)cc3)c(=O)c2c1	-0.1	-9.9	2.6	-10.8
SMILES	FBW7 activator	MITF inh	GPR151 ag	TEAD-YAP block
CCC(=O)N(C1=C(NC)C(=O)c2ccccc2C1=O)C(C)C	-0.1	-10.1	-1.6	85.0*
Cc1ccc(-c2cnc(SCC(=O)N3CCCC3)n2C)cc1	-0.1	-17.2	-1.2	57.9*
COc1cccc(-n2c(SCC(=O)NCCc3ccc(OC)c(OC)c3)nc3n[nH]c(C)c3c2=N)c1	0.0	8.4	0.6	19.1
CC(C)n1cnc2c(Nc3ccc(N4CCOCC4)cc3)nc(Nc3ccccn3)nc21	-0.2	-1.8	0.8	32.7*
O=C(c1ccc(C(F)(F)F)cc1)N1CCN(c2ccccc2)CC1	0.0	9.5	1.1	-0.4
O=C(COc1ccccc1)Nc1nnc(SCc2cccc(F)c2)s1	0.0	14.7	0.0	-1.8
Cc1sc(NC(=O)CSc2nnc(Cc3ccccc3)o2)nc1-c1ccccc1	0.1	1.6	3.1	4.9
CCOC(=O)c1cnc2c(OC)cccc2c1Nc1cc(OC)c(OC)c(OC)c1	0.0	1.7	0.2	55.9*
CCOc1cc(S(=O)(=O)NCc2ccncc2)ccc1F	0.7	2.3	-0.3	53.9*
C=CCN(c1ccccc1)S(=O)(=O)c1ccc(F)c(C(=O)Nc2ccc(OCC)cc2)c1	0.7	15.2	-0.8	38.7*
C/C(=N\NC(N)=S)c1cc(Cl)sc1Cl	0.8	6.4	0.1	33.3*
CCn1nc(C)c(CN2CCN(Cc3ccccc3C)C(CCO)C2)c1C (configuration not stated)	0.0	10.4	0.5	-5.4
COc1ccc(Br)cc1C1CC(=O)c2c(ccc3ccccc23)N1 (configuration not stated)	-0.1	2.2	0.3	37.3*
Cc1ccccc1N1C(=O)c2ccc(Oc3ccc([N+](=O)[O-])cc3)cc2C1=O	-0.1	10.3	-0.3	4.1
O=C1[C@@H]2CCCN2C(=O)[C@H]2CN(Cc3ccccc3Cl)CCN12	-0.2	6.2	1.4	37.1*
COc1ccc(-c2nnc(/C=C/c3cccs3)o2)cc1	0.5	10.0	-11.4	72.4*
Cc1ccccc1C(=O)Nc1ccc(-c2ccc([N+](=O)[O-])cc2)cc1	0.1	-3.2	2.2	-24.5
CC(=O)N1CCc2c(sc(NC(=O)c3ccc(C)cc3)c2C#N)C1	0.5	-5.0	-0.4	39.3*
Cc1cccc(Cn2c(NCc3ccco3)nc3c2c(=O)n(C)c(=O)n3C)c1	-0.1	13.4	0.2	45.8*
Cc1cnc(CNc2cc(-c3ccccc3F)nc(-c3cccnc3)n2)nc1	-0.4	14.9	0.4	43.3*
CN(C)N1C(N)=C(C#N)C(c2ccccc2Cl)C2=C1CCCC2=O (configuration not stated)	0.1	11.1	-1.6	4.8
CCCCC(=O)OCCN1C(=O)c2cccc3c(N4CCOCC4)ccc(c23)C1=O	3.4*	-31.2	1.1	-23.2
O=C(CNc1ccc(I)cc1)N/N=C/c1ccc(O)cc1O	-0.2	9.8	-0.9	55.9*
CCC1CCCCN1C(=O)Cn1c(C(=O)OC)cc2sccc21 (configuration not stated)	0.1	4.0	0.7	10.0
COc1cc(C(=O)Oc2ccc([N+](=O)[O-])c3cccnc23)cc(OC)c1OC	0.0	14.9	0.5	6.0
SMILES	FBW7 activator	MITF inh	GPR151 ag	TEAD-YAP block
Fc1cc(-c2nc(Nc3ccc(-n4ccnc4)cc3)ncc2F)cc(N2CCOCC2)c1	-0.1	-4.3	-0.7	57.4*
Nc1nc(N)nc(CCCn2c(-c3nonc3N)nc3ccccc32)n1	0.0	12.4	-0.3	57.3*
Fc1cc(-c2nc(Nc3cccc(CN4CCOCC4)c3)ncc2F)cc(N2CCOCC2)c1	0.9	14.5	-2.2	90.9*
Nc1nc(Nc2ccncn2)nc2c1ncn2-c1ccsc1	15.6*	12.3	0.0	38.3*
CN(Cc1ccccc1)c1nc(-c2ccc(Cl)cc2)nc2ccccc12	0.2	-0.4	-0.6	-1.6
COc1ccccc1NC(=O)c1cnc(N2CCN(c3ncccn3)CC2)c2ccccc12	0.2	11.4	1.1	60.3*
CCOC(=O)C1=C(C)NC2=C(C(=O)CC(c3ccco3)C2)C1c1cccs1 (configuration not stated)	0.4	9.6	-1.2	63.1*
CCC(=O)NCCc1csc2nc(-c3cccc(C)c3)nn12	0.2	4.1	1.8	-17.0
CCc1ccc2oc(-c3cc(N)ccc3Cl)nc2c1	0.2	7.9	-4.2	-49.8
COc1ccc(-n2nc(C(=O)NCC(=O)Nc3cc(OC)c(OC)c(OC)c3)c3ccccc3c2=O)cc1Cl	-0.1	-0.7	2.4	49.9*
O=C(Cn1nnc(-c2ccc(S(=O)(=O)N3CCCC3)cc2)n1)NCC1CCCO1 (configuration not stated)	0.0	-0.5	1.6	2.3
